These results are taken from PubChem BioAssay (NCI).

This is part of a sample that, as a whole, favours compounds with a hit. Of some 83,000 tested, about 20% had one in any assay.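 Growth was measured after 48 h exposure to one concentration of compound in 96-well plates. Values under 10 count as active.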 Values without a mark were called inactive. The source made the active and inactive calls.

Among the test systems are SK-MEL-2 melanoma; EKVX NSCLC; SN12C renal; UO-31 renal; TK-10 renal; ACHN renal; CAKI-1 renal; A498 renal; CCRF-CEM leukemia; MOLT-4 leukemia; SR leukemia; OVCAR-8 ovarian; OVCAR-5 ovarian; OVCAR-4 ovarian; SK-OV-3 ovarian; IGROV1 ovarian; OVCAR-3 ovarian; HS 578T breast; NCI/ADR-RES ovarian.
Common to all, as to test: NCI-60 one-dose screen, 48 h (100 = growth as untreated, 0 = no growth, -100 = all killed)
Holding throughout (settings): 10 µM unless noted

On to `Cc1[nH]c(C(=O)Nc2ccc(C(=O)NCCN)cc2OC(C)C)c(Cl)c1Cl`, for which the growth in the test with SK-MEL-2 melanoma is 98.6%; in the test on EKVX NSCLC, 87.6%; in the test with SN12C renal, 48.1%; in the test with UO-31 renal it was 57.1%; in the test on TK-10 renal, -21.6% (active); with ACHN renal, 40.7%. For the same compound, the growth in the test on CAKI-1 renal was 14.2%; with A498 renal, 67.4%; with CCRF-CEM leukemia, -10.5% (active); with MOLT-4 leukemia, -27.7% (active); with SR leukemia it was -51.3% (active); in the test with OVCAR-8 ovarian, 9.08% (active). Besides, the growth was 89.4% in the test on OVCAR-5 ovarian; -12.2% (active) in the test with OVCAR-4 ovarian; 90.5% with SK-OV-3 ovarian; 64.1% in the test on IGROV1 ovarian; -6.76% (active) with OVCAR-3 ovarian; 35.1% with HS 578T breast. Besides, in the test with NCI/ADR-RES ovarian, the growth is 91%.
With `CCCCn1c(=O)c(-c2cc(-c3ccc(Cl)cc3)nc(-c3ccc(Cl)cc3)c2)cc2ccc(Cl)cc21`, the growth in the test on SK-MEL-2 melanoma is 123%; in the test with EKVX NSCLC, 105%; in the test on SN12C renal, 98.8%; in the test with UO-31 renal it was 86.8%; in the test on TK-10 renal it was 115%; in the test with ACHN renal, 104%. The growth in the test with CAKI-1 renal was 91.6%; with A498 renal, 102%; in the test on CCRF-CEM leukemia, 100%; with MOLT-4 leukemia it was 100%; in the test on SR leukemia, 98.1%; in the test with OVCAR-8 ovarian it was 108%. Besides, the growth in the test with OVCAR-5 ovarian is 94.1%; with OVCAR-4 ovarian, 109%; with SK-OV-3 ovarian it was 99.6%; in the test with IGROV1 ovarian, 105%; in the test with OVCAR-3 ovarian, 112%; with HS 578T breast, 108%. Also, the growth in the test with NCI/ADR-RES ovarian was 95.9%.
`COc1cc2cc(Oc3ccc(NC(=O)Nc4ccc(Cl)c(Cl)c4)cc3)c(C)nc2cc1OCCN1CCOCC1`: the growth in the test with SK-MEL-2 melanoma is 107%; in the test with EKVX NSCLC, 66.4%; in the test on SN12C renal, 91.5%; in the test with UO-31 renal it was 83.9%; in the test on TK-10 renal it was 124%; with ACHN renal, 93.4%. For the same compound, the growth in the test with CAKI-1 renal was 87.5%; in the test with A498 renal it was 72.8%; in the test on CCRF-CEM leukemia, 65%; in the test on MOLT-4 leukemia it was 62.7%; in the test with SR leukemia, 5.6% (active); with OVCAR-8 ovarian, 91.1%. Also, the growth in the test with OVCAR-5 ovarian is 127%; in the test with OVCAR-4 ovarian it was 85%; with SK-OV-3 ovarian, 111%; in the test on IGROV1 ovarian it was 97.8%; in the test on OVCAR-3 ovarian, 106%; in the test with HS 578T breast, 102%. Moreover, the growth with NCI/ADR-RES ovarian was 91.4%.
For the compound `Cc1cccc2c3c(sc12)C(c1ccc(Cl)cc1)C(C#N)=C(N)O3` (configuration not stated), the growth is 45.7% in the test on SK-MEL-2 melanoma; 44.5% in the test on EKVX NSCLC; 25.2% with SN12C renal; 39% in the test on UO-31 renal; 71.7% with TK-10 renal; 25.2% with ACHN renal. Also, the growth with CAKI-1 renal is 8.51% (active); with A498 renal, -6.58% (active); in the test on CCRF-CEM leukemia, 13.2%; with MOLT-4 leukemia, 11.9%; in the test with SR leukemia, 15.8%; in the test with OVCAR-8 ovarian, 22.2%. Further, the growth was 23.3% with OVCAR-5 ovarian; 58.4% in the test with OVCAR-4 ovarian; 60.1% in the test with SK-OV-3 ovarian; 23.8% with IGROV1 ovarian; -17.3% (active) with OVCAR-3 ovarian; 15.9% with HS 578T breast. The growth in the test on NCI/ADR-RES ovarian was 9.13% (active).
In the case of `O=c1c2cc(F)ccc2sc2c(NCCCNCCO)nc3ccc(F)cc3c12`, the growth in the test with SK-MEL-2 melanoma was 97.3%; in the test with EKVX NSCLC, 75.4%; in the test on SN12C renal, 66.1%; in the test with UO-31 renal, 31.1%; in the test with TK-10 renal, 67.5%; in the test with ACHN renal, 46.9%. Further, the growth in the test with CAKI-1 renal is 27.1%; with A498 renal, 26.9%; in the test with CCRF-CEM leukemia, 15.1%; in the test on MOLT-4 leukemia it was 18.8%; with SR leukemia it was -25.8% (active); in the test with OVCAR-8 ovarian, 58.5%. Moreover, the growth in the test on OVCAR-5 ovarian was 73.7%; in the test with OVCAR-4 ovarian it was 41.5%; with SK-OV-3 ovarian it was 80.4%; in the test on IGROV1 ovarian, 43.6%; with OVCAR-3 ovarian it was 30.4%; with HS 578T breast it was 61%. Moreover, in the test on NCI/ADR-RES ovarian, the growth is 66.5%.
Consider `Cc1ccc2c(n1)C(=O)C(Cl)=C(Nc1ccccc1C(C)C)C2=O`, for which the growth was 64% in the test on SK-MEL-2 melanoma; 95.8% in the test with EKVX NSCLC; 23.7% with SN12C renal; 57% in the test on UO-31 renal; 165% with TK-10 renal; 49.2% in the test with ACHN renal. Moreover, the growth with CAKI-1 renal was 35%; with A498 renal, 99.7%; in the test with CCRF-CEM leukemia, 35.7%; in the test on MOLT-4 leukemia it was 31.9%; in the test with SR leukemia it was 33.4%; with OVCAR-8 ovarian, 67.5%. The growth was 85.9% with OVCAR-5 ovarian; 28.4% in the test with OVCAR-4 ovarian; 79.7% in the test with SK-OV-3 ovarian; 63.9% in the test with IGROV1 ovarian; -3.79% (active) in the test on OVCAR-3 ovarian; 100% in the test on HS 578T breast. In addition, in the test on NCI/ADR-RES ovarian, the growth is 85.8%.
Regarding `O=C(Nc1ccc(Br)cc1F)c1cc(Br)ccc1O`, the growth is -25.4% (active) with SK-MEL-2 melanoma; 9.76% (active) in the test on EKVX NSCLC; -10.9% (active) in the test on SN12C renal; -11% (active) in the test on UO-31 renal; 15.3% in the test with TK-10 renal; -0.439% (active) with ACHN renal. The growth in the test on CAKI-1 renal is 2.12% (active); in the test with A498 renal, -42% (active); with CCRF-CEM leukemia, 20.9%; with MOLT-4 leukemia it was 1.26% (active); in the test with SR leukemia it was 4.87% (active); in the test on OVCAR-8 ovarian, 11.6%. Also, the growth with OVCAR-5 ovarian is 25.3%; with OVCAR-4 ovarian, 22.4%; in the test on SK-OV-3 ovarian it was 12%; in the test with IGROV1 ovarian it was 15.3%; in the test on OVCAR-3 ovarian, 5.37% (active); in the test with HS 578T breast, 4.22% (active). In the test with NCI/ADR-RES ovarian, the growth is 7.36% (active).
Take `CN1CCN(CC(=O)N2c3cccc4cccc(c34)N(C(=O)CN3CCN(C)CC3)C2c2cn(-c3ccccc3)nc2-c2cccc([N+](=O)[O-])c2)CC1`: the growth in the test with SK-MEL-2 melanoma is -47.6% (active); with EKVX NSCLC, 17.8%; in the test with SN12C renal, -21.5% (active); in the test on UO-31 renal, 26.2%; in the test with TK-10 renal, -19.4% (active); in the test on ACHN renal, -31.1% (active). Further, the growth in the test on CAKI-1 renal is 14.4%; in the test with A498 renal it was 44.6%; in the test on CCRF-CEM leukemia it was -32% (active); in the test on MOLT-4 leukemia it was -11.6% (active); in the test with SR leukemia, -17.2% (active); in the test on OVCAR-8 ovarian, -8.45% (active). For the same compound, the growth in the test with OVCAR-5 ovarian is 20.5%; in the test with OVCAR-4 ovarian it was -21.8% (active); in the test with SK-OV-3 ovarian it was -14.4% (active); with IGROV1 ovarian, 4.75% (active); in the test on OVCAR-3 ovarian, -57.6% (active); in the test with HS 578T breast, 28.6%. Besides, the growth with NCI/ADR-RES ovarian was 72.4%.
